Assay [1] is described as follows: qHTS assay to identify small molecule antagonists of the vitamin D receptor (VDR) signaling pathway - cell viability counter screen (AID 743225). Also: % is scaled to controls: 0 for no effect and ±100 for the full control effect; nearly all actives have a fitted effect of over 50% in size. The method in brief: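 VDR-UAS-bla HEK 293T cells were plated and incubated 4 h at 37C, then dosed with compound plus 3 nM (final) 1-alpha,25-dihydroxyvitamin D3 for 16 h. After the 2 h beta-lactamase read, viability in the same wells was read as CellTiter-Glo luminescence after 30 min at room temperature.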

The nature of assay [2]: qHTS assay to identify small molecule agonists of the NFkB signaling pathway (AID 1159509; active = well fitted curve in the direction sought with a large enough effect in the signal ratio in the repeat runs, not every such curve was filed as active; the % refers to the signal ratio; also: series mostly up to about 61 µM; % is scaled to controls: 0 for no effect and ±100 for the full control effect). The method in brief:
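Beta-lactamase reporter assay run in quantitative high-throughput format on an NF-kB-responsive ME-180 line, with 5 hr compound treatment and a FRET-based blue/green fluorescence readout.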

Assay [3] is described as follows: qHTS assay to identify small molecule agonists of the NFkB signaling pathway - cell viability counter screen (AID 1159515; calls by dose curve; also: series mostly up to about 61 µM; % is scaled to controls: 0 for no effect and ±100 for the full control effect; nearly all actives have a fitted effect of over 55% in size). The method in brief:
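Parallel cytotoxicity counter screen in ME-180 cells carrying an NFkB-response-element beta-lactamase reporter, 2,000 cells/well. Compound exposure lasted 5 hr at 37 C, 5% CO2. Cell viability was quantified by CellTiter-Glo luminescence.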

Assay [4] in a line: qHTS assay to identify small molecule agonists of the endoplasmic reticulum stress response signaling pathway (AID 1159516; active = well fitted activation curve with a large enough effect in the signal ratio in the repeat runs, not every such curve was filed as active; the % refers to the signal ratio; also: % is scaled to controls: 0 for no effect and ±100 for the full control effect). In a few lines: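 Using a HeLa line with an ESRE-driven beta-lactamase gene, agonist activity was measured by FRET substrate fluorescence (460 and 530 nm emission) after cells were treated with compounds for 5 hr at 37 C and 5% CO2.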
A short description of assay [5]: qHTS assay to identify small molecule agonists of the endoplasmic reticulum stress response signaling pathway - cell viability counter screen (AID 1159517; calls by dose curve;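 also: HeLa cells carrying an ER stress response element beta-lactamase reporter; series mostly up to about 61 µM; % is scaled to controls: 0 for no effect and ±100 for the full control effect; nearly all actives have a fitted effect of over 50% in size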). The method in brief: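 After overnight attachment, ESRE-bla HeLa cells were treated with Tox21 library compounds for 5 hr. CellTiter-Glo luminescence, read 30 min post-addition at room temperature, reported viability.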

The nature of assay [6]: qHTS assay to identify small molecule antagonists of the retinoid-related orphan receptor gamma (ROR-gamma) signaling pathway - cell viability counter screen (AID 1159520). Also: % is scaled to controls: 0 for no effect and ±100 for the full control effect; nearly all actives have a fitted effect of over 50% in size. The method in brief: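 Cytotoxicity was read from cellular ATP (CellTiter-Glo luminescence) after 16 hr at 37 C with 1 uM doxycycline induction. The inducer was added 2 hr after compound transfer to Tet-on ROR gamma CHO cells.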

Assay [7] concerns the target Nuclear receptor ROR-gamma (Homo sapiens) (UniProt P51449). Kind of assay: qHTS assay to identify small molecule antagonists of the retinoid-related orphan receptor gamma (ROR-gamma) signaling pathway (AID 1159521;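 also: CHO cells with doxycycline inducible ROR-gamma driving an RORE luciferase reporter; top concentration of the series differs between compounds; % is scaled to controls: 0 for no effect and ±100 for the full control effect; nearly all actives have a fitted effect of over 50% in size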). The method in brief: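 Tet-on ROR-gamma CHO cells with ROR response element-luciferase reporter; compounds added 2 hr before 1 uM doxycycline induction, then 16 hr at 37 C. Antagonism scored as decreased ONE-Glo luminescence.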

Assay [8] in a line: qHTS assay to identify small molecule agonists of the AP-1 signaling pathway (AID 1159526; calls by dose curve; also: % is scaled to controls: 0 for no effect and ±100 for the full control effect).
Assay [9] can be described thus: qHTS assay to identify small molecule agonists of the RXR signaling pathway - cell viability counter screen (AID 1159529). In a few lines: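 RXR-alpha-UAS-bla HEK 293T cells in medium with 2% charcoal-stripped FBS were pre-incubated 5 hr, then compound-treated 16 hr at 37 C. Viability was read by CellTiter-Glo luminescence in the same wells as the beta-lactamase assay, with tetraoctyl ammonium bromide as positive control.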

Assay [10] can be described thus: qHTS assay to identify small molecule antagonists of the retinoid acid receptor (RAR) signaling pathway - cell viability counter screen (AID 1159551). Also: % is scaled to controls: 0 for no effect and ±100 for the full control effect; nearly all actives have a fitted effect of over 35% in size. The method in brief:
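ATP-based viability, C3RL4 cells, 6 h at 37 C with 1 uM final retinol co-added after compound; luminescence read 30 min post CellTiter-Glo, RT.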

Assay [11] in a line: qHTS assay to identify small molecule agonists of the retinoic acid receptor (RAR) signaling pathway (AID 1159553). Also: % is scaled to controls: 0 for no effect and ±100 for the full control effect. In a few lines:
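Quantitative high-throughput format: the Tox21 10K library was tested on C3RL4 RARE-luciferase cells for 6 hr at 37 C and 5% CO2, with luminescence measured after a 30 min room-temperature reagent step.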

Assay [12] in a line: qHTS assay to identify small molecule antagonists of the estrogen related receptor (ERR) signaling pathway from Tox21 library - cell viability counter screen (AID 1224834). Also: % is scaled to controls: 0 for no effect and ±100 for the full control effect; nearly all actives have a fitted effect of over 30% in size. The method in brief:
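Compounds in DMSO were pinned onto ERR cells that had been incubated for 6 h, and the plates were held at 37 C for 17.5 h. CellTiter-Fluor reagent was then added and fluorescence was measured after 30 min.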

Assay [13] in a line: qHTS assay to identify small molecule agonists of the AP-1 signaling pathway - cell viability counter screen (AID 1159525; calls by dose curve; also: nearly all actives have a fitted effect of over 55% in size). The method in brief: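 Intracellular ATP by Cell Titer Glo luminescence (30 min, RT) in the same ME-180 AP-1-bla wells after the 5 h compound exposure at 37 °C. Normalised to tetra n-octyl ammonium bromide and DMSO controls.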
In assay [14] the target is Retinoic acid receptor RXR-alpha (Homo sapiens) (UniProt P19793). As to the kind of experiment: qHTS assay to identify small molecule agonists of the RXR signaling pathway (AID 1159527; calls by dose curve; also: % is scaled to controls: 0 for no effect and ±100 for the full control effect; nearly all actives have a fitted effect of over 35% in size). In a few lines: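 GeneBLAzer RXR-alpha-UAS-bla HEK 293T cells in 2% charcoal-stripped FBS medium were exposed to compounds for 16 hr at 37 C in agonist mode. Beta-lactamase reporter read as 460/530 nm FRET ratio after 2 hr substrate loading.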
Sequence of Retinoic acid receptor RXR-alpha (Homo sapiens) (P19793 whole entry, looked up): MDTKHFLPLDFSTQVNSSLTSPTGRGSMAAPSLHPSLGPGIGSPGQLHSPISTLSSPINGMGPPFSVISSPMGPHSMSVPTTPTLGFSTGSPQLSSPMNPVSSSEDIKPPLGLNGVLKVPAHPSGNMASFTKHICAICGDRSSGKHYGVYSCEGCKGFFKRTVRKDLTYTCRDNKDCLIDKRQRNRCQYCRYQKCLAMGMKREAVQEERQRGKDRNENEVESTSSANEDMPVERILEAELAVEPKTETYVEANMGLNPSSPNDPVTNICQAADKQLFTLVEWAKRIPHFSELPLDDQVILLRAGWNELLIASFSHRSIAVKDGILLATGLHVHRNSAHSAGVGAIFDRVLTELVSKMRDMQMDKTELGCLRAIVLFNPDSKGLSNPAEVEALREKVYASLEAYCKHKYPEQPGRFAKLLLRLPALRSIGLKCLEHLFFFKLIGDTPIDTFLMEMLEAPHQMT

Assay [15] can be described thus: qHTS assay to identify small molecule antagonists of the retinoic acid receptor (RAR) signaling pathway (AID 1159552; also: nearly all actives have a fitted effect of over 50% in size; also: potency is read from the fitted curve at half-maximal effect). The method in brief:
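Retinol signaling pathway inhibitors screened in C3RL4 RARE-luciferase reporter cells seeded overnight at 37 C, then compounds added with 1 uM (final) retinol as pathway substrate. After 6 hr at 37 C, luciferase luminescence read after 30 min at room temperature.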

Records with an inconclusive call do not appear. Values without a mark were called inactive. Activity calls are given as the source filed them. Unless noted, calls follow the shape of the dose curve; as a rule, active = well fitted curve in the direction sought with a large enough effect in the repeat runs; inconclusive = weak or mixed curves; inactive = no such curve, though single readings can be large; an effect the other way counts as inactive or inconclusive.

As for `O=[N+]([O-])c1cccc(O)c1`, the call in assay [1], in [2], in assay [3], in assay [4] and in assay [8] was inactive. For the same compound, the Potency result in assay [5], in assay [6], in [7], in [9], in assay [10] and in [11] was “inactive” throughout. For the same compound, in assay [12], the Potency entry is “inactive”.
On to `CNCC(=O)c1ccc(O)c(O)c1`, for which the compound was classed as inactive in assay [1], in assay [2], in assay [3], in assay [4] and in [8]. Moreover, the Potency entry in assay [5], in assay [6], in [13], in [9], in [10] and in assay [12] was “inactive” throughout.
On to `O=C1c2ccccc2C(=O)c2ccccc21`, for which the call in assay [1], in assay [2], in assay [3] and in assay [4] was inactive. Moreover, the Potency entry in assay [5] was “inactive”. The activity, negative = cytotoxicity in assay [6] is -0.509% [at 19 µM]. The activity change, negative = inhibition in [7] is 99.4% [at 19 µM]. For the same compound, the activation was 11.5% [at 15.8 µM] in assay [8] and 2.89% [at 15.8 µM] in assay [14]. The activity change, negative = cytotoxicity in assay [9] is 3.01% [at 15.8 µM]; in assay [10] it was 3.84% [at 19 µM]. Also, in assay [15], the activity, negative = inhibition is 14.2% [at 19 µM]. Further, the viability change, negative = cytotoxic in assay [12] was 0.548% [at 19 µM].
For `c1ccc(N2CCNCC2)cc1`, the compound was called inactive in assay [1], in [2], in assay [3], in [4] and in [8]. Also, the Potency entry in [5], in assay [6], in assay [13], in [14], in [10] and in assay [12] was “inactive” in each case.
Regarding `COC(C)(C)C`, the call in assay [1], in assay [2], in assay [3], in [4] and in assay [8] was inactive. In addition, the Potency result in [5], in [6], in [13], in assay [14], in assay [9] and in [10] was “inactive” each time. The Potency result in assay [15], in assay [11] and in assay [12] was “inactive” in each case.
For `COC(=O)c1c(C(F)F)nc(C(F)(F)F)c(C2=NCCS2)c1CC(C)C`, the compound was classed as inactive in [2], in assay [3], in assay [4] and in assay [8]. The Potency entry in assay [5], in assay [6], in assay [13], in assay [14], in assay [9] and in assay [10] was “inactive” throughout. Besides, the Potency entry in assay [15], in [11] and in assay [12] was “inactive” throughout.
As for `C#C[C@]1(O)C=C[C@H]2[C@@H]3CCC4=CC(=O)CC[C@@H]4[C@H]3CC[C@@]21CC`, the compound was called inactive in assay [1], in assay [2], in assay [3], in [4] and in assay [8]. Besides, the Potency result in assay [5], in assay [6], in [13], in [9], in [10] and in [11] was “inactive” throughout. Also, in assay [12], the Potency result was “inactive”. The Potency in assay [15] is 11.9 µM (active).
`Cc1cnc[nH]1`: the result in assay [1], in [2], in [3], in assay [4] and in assay [8] was inactive. In addition, the Potency result in assay [5], in assay [6], in assay [13], in [14], in [9] and in assay [10] was “inactive” each time. Also, the Potency entry in assay [15], in [11] and in assay [12] was “inactive” in each case.
Take `Clc1ccccc1N1CCNCC1`: the outcome in [1], in assay [2], in assay [3], in assay [4] and in assay [8] was inactive. Further, the Potency entry in assay [5], in assay [6], in assay [13], in assay [14], in assay [9] and in [10] was “inactive” in each case. Also, the Potency entry in [15], in [11] and in [12] was “inactive” in each case.
Take `CCN(CC)c1nc(C)cc(OP(=S)(OC)OC)n1`: the result in assay [1], in assay [2], in assay [3] and in [4] was inactive. Moreover, the Potency entry in assay [5], in assay [7], in [13], in [9], in [10] and in assay [15] was “inactive” in each case. Moreover, the Potency entry in assay [11] and in assay [12] was “inactive” in each case.

Source of the values: PubChem BioAssay (Tox21).
